Values joined by “and” are separate entries in the source; they are usually repeats but may differ in a detail not shown here. Equal entries are not always repeated. Records with an inconclusive call do not appear. Some compounds were tested as several samples or in several runs, with calls that do not always agree. Active and inactive are the calls of the source. Unless noted, calls come from the whole dose curve; as a rule, active = well fitted cell-killing curve with a large enough effect in the repeat runs (not every such curve was filed as active); inconclusive = weak or mixed curves, or effect the other way; inactive = no such curve, though single readings can be large or run the other way.
Molecular target: Peroxisome proliferator-activated receptor delta (Homo sapiens) (UniProt Q03181)
Assay: qHTS assay to identify small molecule antagonists of the peroxisome proliferator-activated receptor delta (PPARd) signaling pathway (AID 743215; active = well fitted inhibition curve with a large enough effect in the signal ratio in the repeat runs, not every such curve was filed as active; the % refers to the signal ratio;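 note: cells stimulated with agonist L165041 at 300 nM final during compound exposure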; note: potency is the fitted concentration of half-maximal effect)
Settings: HEK293H PPARd-UAS-bla, beta-lactamase FRET ratio, antagonist, 17 h; series mostly up to 62 µM; ratio activity, negative = inhibition: at the top concentration
Procedure, shortened: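 Cells: HEK293H with a UAS-driven beta-lactamase reporter responsive to PPARd. Compounds were co-added with L165041 (300 nM, final) and incubated 17 h at 37 C before a 2 h room-temperature FRET substrate step and fluorescence reading.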
% is set by controls: 0 for no effect and ±100 for the full control effect.

Sequence of Peroxisome proliferator-activated receptor delta (Homo sapiens) (Q03181 whole entry, looked up): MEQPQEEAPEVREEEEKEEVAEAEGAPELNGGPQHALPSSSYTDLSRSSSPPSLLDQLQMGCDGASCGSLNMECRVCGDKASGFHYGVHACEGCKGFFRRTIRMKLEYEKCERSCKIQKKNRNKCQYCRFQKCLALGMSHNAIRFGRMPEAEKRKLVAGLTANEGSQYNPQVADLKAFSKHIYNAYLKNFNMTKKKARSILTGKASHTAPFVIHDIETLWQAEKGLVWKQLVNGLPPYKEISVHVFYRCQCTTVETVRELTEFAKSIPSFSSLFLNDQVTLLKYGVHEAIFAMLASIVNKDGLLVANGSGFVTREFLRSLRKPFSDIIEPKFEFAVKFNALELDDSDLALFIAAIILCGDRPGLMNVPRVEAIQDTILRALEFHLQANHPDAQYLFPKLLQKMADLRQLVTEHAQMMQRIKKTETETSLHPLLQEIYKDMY

Structure (SMILES)	ratio activity, negative = inhibition	Potency
CC(C)(C)c1cc([N+](=O)[O-])cc(C(C)(C)C)c1O	-1.9% (inactive)	–
c1ccc2c(c1)OCC(C1=NCCN1)O2 (stereo not drawn)	–	23.7 µM (active)
CC(=O)Nc1ccc2c(c1)Cc1ccccc1-2	7.01% [at 80.4 µM] (inactive)	–
CC(=O)OC1(c2ccccc2)CCN(CCc2ccccc2)CC1	4.29% [at 80.4 µM] (inactive)	–
OC(c1ccc(Cl)cc1)(c1ccc(Cl)cc1)C(Cl)(Cl)Cl	-0.374% (inactive)	–

Molecular target: Bile acid receptor (Homo sapiens) (UniProt Q96RI1)
Assay: qHTS assay to identify small molecule antagonists of the farnesoid-X-receptor (FXR) signaling pathway (AID 743217; active = well fitted inhibition curve with a large enough effect in the signal ratio in the repeat runs, not every such curve was filed as active; the % refers to the signal ratio)
Settings: HEK293T FXR-UAS-bla, beta-lactamase ratio, CDCA-stimulated, 16 h; series mostly up to 62.6 µM; activity change, negative = inhibition: at the top concentration
Procedure, shortened: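 Cells carrying a UAS-driven beta-lactamase reporter (GeneBLAzer FXR-UAS-bla HEK 293T) were plated and rested 5 h at 37 °C. Compounds in DMSO were added alongside chenodeoxycholic acid agonist at 50 uM final and left 16 h at 37 °C before FRET substrate readout.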

Sequence of Bile acid receptor (Homo sapiens) (Q96RI1 whole entry, looked up): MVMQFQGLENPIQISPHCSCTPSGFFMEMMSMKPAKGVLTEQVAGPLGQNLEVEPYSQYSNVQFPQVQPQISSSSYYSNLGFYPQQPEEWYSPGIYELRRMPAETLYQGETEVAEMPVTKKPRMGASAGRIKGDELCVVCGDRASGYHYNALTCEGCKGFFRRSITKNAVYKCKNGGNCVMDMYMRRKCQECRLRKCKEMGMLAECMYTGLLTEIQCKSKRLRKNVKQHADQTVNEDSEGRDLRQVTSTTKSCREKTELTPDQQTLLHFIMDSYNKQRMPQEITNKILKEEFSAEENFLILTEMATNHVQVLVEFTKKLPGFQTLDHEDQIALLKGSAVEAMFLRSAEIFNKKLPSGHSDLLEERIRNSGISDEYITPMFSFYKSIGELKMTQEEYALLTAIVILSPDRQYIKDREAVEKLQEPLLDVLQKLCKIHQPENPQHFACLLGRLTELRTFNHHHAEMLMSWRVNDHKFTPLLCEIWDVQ

Structure (SMILES)	activity change, negative = inhibition
CN(C)CCc1c[nH]c2ccc(O)cc12	-4.53% [at 81.1 µM] (inactive)
O=c1ssc(Cl)c1Cl	-23.3% (inactive)
CC(Cc1ccc(C(C)(C)C)cc1)CN1C[C@@H](C)O[C@@H](C)C1 (stereo partly drawn)	-6.26% (inactive)
C[C@]12Cc3nonc3C[C@@H]1CC[C@@H]1[C@@H]2CC[C@@]2(C)[C@H]1CC[C@]2(C)O	-18.6% (inactive)

Tested on: not listed separately
Assay: qHTS assay to identify small molecule agonists of the farnesoid-X-receptor (FXR) signaling pathway - cell viability counter screen (AID 743218; active = well fitted cell-killing curve with a large enough effect in the repeat runs; note: nearly all actives have a fitted effect of over 45% in size; note: potency is the fitted concentration of half-maximal effect)
Settings: FXR-bla HEK293T viability, CellTiter-Glo luminescence, 16 h; series mostly up to 62.6 µM; viability change, negative = cytotoxic: at the top concentration
Procedure, shortened: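 Cells were seeded, left 5 h at 37 C and 5% CO2, then dosed with compound in DMSO for 16 h. After the beta-lactamase FRET read, CellTiter-Glo was added and luminescence measured 30 min later.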

Structure (SMILES)	viability change, negative = cytotoxic	Potency
CN(C)CCc1c[nH]c2ccc(O)cc12	-12.3% [at 81.1 µM] (inactive)	–
O=C(O)c1cc[c]([Hg][Cl])cc1	–	27.5 µM (active)
[CH3][Hg][Cl]	–	13.8 µM (active)
CC(C)(C)c1cc([N+](=O)[O-])cc(C(C)(C)C)c1O	-23.4% (inactive)	–
[Cl][Sb]([Cl])[Cl]	-1.92% (inactive)	–
CC1CCC(C(C)C)C(OC(=O)c2ccccc2N)C1 (stereo not drawn)	–	60.8 µM (active)
CC[C@H]1C[C@@H]2C[C@H]3c4[nH]c5ccc(OC)cc5c4CCN(C2)[C@@H]13	2.04% [at 81.1 µM] (inactive)	–
CC(=O)Nc1ccc2c(c1)Cc1ccccc1-2	-2.45% [at 81.1 µM] (inactive)	–
CCCCCCCCCCCCCN1CC(C)OC(C)C1 (stereo not drawn)	-0.875% (inactive)	–
CC(=O)OC1(c2ccccc2)CCN(CCc2ccccc2)CC1	-14.6% [at 81.1 µM] (inactive)	–
C[C@]12Cc3nonc3C[C@@H]1CC[C@@H]1[C@@H]2CC[C@@]2(C)[C@H]1CC[C@]2(C)O	-25.1% (inactive)	–
ClC1=C(Cl)[C@]2(Cl)[C@@H]3[C@@H]4C[C@@H]([C@H]5O[C@@H]45)[C@@H]3[C@@]1(Cl)C2(Cl)Cl	–	56.4 µM (active)
COC(=O)N(C(=O)N1CO[C@@]2(C(=O)OC)Cc3cc(Cl)ccc3C2=N1)c1ccc(OC(F)(F)F)cc1	-6.56% (inactive)	–

Molecular target: Bile acid receptor (Homo sapiens) (UniProt Q96RI1)
Assay: qHTS assay to identify small molecule agonists of the farnesoid-X-receptor (FXR) signaling pathway (AID 743220; active = well fitted activation curve with a large enough effect in the signal ratio in the repeat runs, not every such curve was filed as active; the % refers to the signal ratio)
Settings: HEK293T FXR-UAS-bla, beta-lactamase FRET ratio, 16 h; series mostly up to 62.6 µM; activation: at the top concentration
Procedure, shortened: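 FXR-UAS-bla HEK 293T cells carrying a UAS-driven beta-lactamase reporter were plated for 5 h at 37C/5% CO2, then exposed to DMSO-dissolved Tox21 10K compounds for 16 h at 37C. A LiveBLAzer B/G FRET substrate was loaded for 2 h at room temperature before fluorescence reading.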

Structure (SMILES)	activation
Fc1ccc(Oc2ccnc3cc(Cl)cc(Cl)c23)cc1	-0.285% (inactive)
CC(C)(C)c1cc([N+](=O)[O-])cc(C(C)(C)C)c1O	3.86% (inactive)
COC12CC[C@@]3(C[C@@H]1C(C)(O)C(C)(C)C)[C@H]1Cc4ccc(O)c5c4[C@@]3(CCN1CC1CC1)[C@H]2O5 (stereo partly drawn)	-1.15% [at 81.1 µM] (inactive)
CC(C)CC(C)(c1ccc(O)cc1)c1ccc(O)cc1	2.22% (inactive)
O=C(O)COc1nc(Cl)c(Cl)cc1Cl	-5.47% [at 81.1 µM] (inactive)
CC1CCC(C(C)C)C(OC(=O)c2ccccc2N)C1 (stereo not drawn)	5.71% (inactive)
O=c1ssc(Cl)c1Cl	4.07% (inactive)
CC(C)C1CCC(Cc2ccc(Cl)cc2)C1(O)Cn1cncn1 (stereo not drawn)	-9.59% (inactive)
CC(Cc1ccc(C(C)(C)C)cc1)CN1C[C@@H](C)O[C@@H](C)C1 (stereo partly drawn)	3.27% (inactive)
C[C@]12Cc3nonc3C[C@@H]1CC[C@@H]1[C@@H]2CC[C@@]2(C)[C@H]1CC[C@]2(C)O	-1.15% (inactive)
Nc1ccc(Sc2ccc(N)cc2)cc1	4.49% [at 81.1 µM] (inactive)
OC(c1ccc(Cl)cc1)(c1ccc(Cl)cc1)C(Cl)(Cl)Cl	5.88% (inactive)
CS(=O)(=O)c1ccc(C(=O)C2C(=O)CCCC2=O)c([N+](=O)[O-])c1	-4.94% [at 81.1 µM] (inactive)
Oc1cc(Cl)c(Cl)c(Cl)c1	-0.261% (inactive)
CC(C)[C@H](C(=O)OC(C#N)c1cccc(Oc2ccccc2)c1)c1ccc(OC(F)F)cc1 (stereo partly drawn)	3.22% (inactive)
S=C=Nc1cccc2ccccc12	-3.09% (inactive)

Tested on: not listed separately
Assay: qHTS assay to identify small molecule antagonists of the farnesoid-X-receptor (FXR) signaling pathway - cell viability counter screen (AID 743221); note: nearly all actives have a fitted effect of over 50% in size; note: potency is the fitted concentration of half-maximal effect
Settings: FXR-bla HEK293T viability, CellTiter-Glo luminescence, 16 h; series mostly up to 62.6 µM; activity change, negative = cytotoxicity: at the top concentration
Procedure, shortened: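 Cytotoxicity is taken from ATP luminescence (CellTiter-Glo, 30 min, room temperature) in FXR-bla HEK 293T cells previously incubated 16 h at 37 C with compound and chenodeoxycholic acid at 50 uM final.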

Structure (SMILES)	activity change, negative = cytotoxicity	Potency
CN(C)CCc1c[nH]c2ccc(O)cc12	-0.946% [at 81.1 µM] (inactive)	–
Fc1ccc(Oc2ccnc3cc(Cl)cc(Cl)c23)cc1	6.38% (inactive)	–
O=C(O)c1cc[c]([Hg][Cl])cc1	-10.3% (inactive)	–
[CH3][Hg][Cl]	–	38.8 µM (active)
[Cl][Sb]([Cl])[Cl]	-37% (inactive)	–
CC(C)CC(C)(c1ccc(O)cc1)c1ccc(O)cc1	–	55.1 µM (active) and inactive
O=C(O)COc1nc(Cl)c(Cl)cc1Cl	9.93% [at 81.1 µM] (inactive)	–
O=c1ssc(Cl)c1Cl	3.69% (inactive)	–
CC(Cc1ccc(C(C)(C)C)cc1)CN1C[C@@H](C)O[C@@H](C)C1 (stereo partly drawn)	-7.51% (inactive)	–
CC[C@H]1C[C@@H]2C[C@H]3c4[nH]c5ccc(OC)cc5c4CCN(C2)[C@@H]13	-23.2% [at 81.1 µM] (inactive)	–
S=C(SSC(=S)N1CCCCC1)N1CCCCC1	–	0.211 µM (active)
CC(=O)Nc1ccc2c(c1)Cc1ccccc1-2	-12.5% [at 81.1 µM] (inactive)	–
Cc1cc(SCc2sc(-c3ccc(C(F)(F)F)c(F)c3)nc2C)ccc1OCC(=O)O	-25% (inactive)	–
CC(c1ccc(O)cc1)c1ccc(O)cc1	16.1% (inactive)	–
CCCCCCCCCCCCCN1CC(C)OC(C)C1 (stereo not drawn)	-16.3% (inactive)	–
O=c1c(C2CC(c3ccc(-c4ccc(Br)cc4)cc3)Cc3ccccc32)c(O)sc2ccccc12 (stereo not drawn)	-15.3% (inactive)	–
Oc1ccc2ccc3cccc4ccc1c2c34	-9.65% (inactive)	–
CCCCCCCCCCCCCCCC[n+]1ccccc1	–	51.3 µM (active) and 43.6 µM (active) and 29.8 µM (active)
C[C@]12CC[C@H]3[C@@H](CCC4=CC(=O)CC[C@@]43C)[C@@H]1CC[C@@H]2O	3.28% (inactive)	–
CC(=O)OC1(c2ccccc2)CCN(CCc2ccccc2)CC1	-3.68% [at 81.1 µM] (inactive)	–
C[C@]12Cc3nonc3C[C@@H]1CC[C@@H]1[C@@H]2CC[C@@]2(C)[C@H]1CC[C@]2(C)O	-2.11% (inactive)	–
O=C(CCl)C(Cl)Cl	–	49.4 µM (active)
C[C@@H]1O[C@@H](O[C@@H]2C=C3CC[C@@H]4[C@H](CC[C@]5(C)[C@@H](c6ccc(=O)oc6)CC[C@]45O)[C@@]3(C)CC2)[C@H](O)[C@H](O)[C@H]1O	–	0.0106 µM (active)
OC(c1ccc(Cl)cc1)(c1ccc(Cl)cc1)C(Cl)(Cl)Cl	24.3% (inactive)	–
CS(=O)(=O)c1ccc(C(=O)C2C(=O)CCCC2=O)c([N+](=O)[O-])c1	-3.97% [at 81.1 µM] (inactive)	–
Clc1ccc(CSC(Cn2ccnc2)c2ccc(Cl)cc2Cl)cc1 (stereo not drawn)	–	23.7 µM (active)
COC(=O)N(C(=O)N1CO[C@@]2(C(=O)OC)Cc3cc(Cl)ccc3C2=N1)c1ccc(OC(F)(F)F)cc1	2.63% (inactive)	–
CC(C)CCCCCCCOP(=O)(Oc1ccccc1)Oc1ccccc1	-6.58% [at 81.1 µM] (inactive)	–
Oc1cc(Cl)c(Cl)c(Cl)c1	-20.3% (inactive)	–
CC(C)[C@H](C(=O)OC(C#N)c1cccc(Oc2ccccc2)c1)c1ccc(OC(F)F)cc1 (stereo partly drawn)	3.44% (inactive)	–

Source: PubChem BioAssay (Tox21)
